AmpC inh detg = qHTS Inhibitors of AmpC Beta-Lactamase (assay with detergent); P00811; AmpC hydrolysis of nitrocefin, absorbance 480 nm, 0.01% Triton; Potency, µM (titrated, usually from 114 µM), without a hit: at the top dose activity change, negative = inhibition, hits mostly inhibitors; actives 0.041% (n = 370,000); AID 485294, 2010;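 further: 0% = no-compound wells and -100% = no-enzyme wells; nearly all actives have a fitted effect of over 25% in size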
Target sequence (P00811 whole entry, looked up): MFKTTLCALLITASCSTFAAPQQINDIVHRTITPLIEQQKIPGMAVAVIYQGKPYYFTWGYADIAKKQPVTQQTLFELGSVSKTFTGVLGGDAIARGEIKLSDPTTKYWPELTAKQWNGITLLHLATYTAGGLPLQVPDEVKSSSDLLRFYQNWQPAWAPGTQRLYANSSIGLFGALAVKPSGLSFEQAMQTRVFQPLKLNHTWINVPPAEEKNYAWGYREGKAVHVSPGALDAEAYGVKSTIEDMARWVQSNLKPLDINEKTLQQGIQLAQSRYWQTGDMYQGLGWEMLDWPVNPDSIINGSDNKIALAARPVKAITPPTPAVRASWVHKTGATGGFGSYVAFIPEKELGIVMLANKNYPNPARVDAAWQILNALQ
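20 mM phosphate pH 7.0 + 0.01% (detergent screen) or 0.0001% Triton X-100; 5.3 nM AmpC reagent; cpd preinc 15 min RT; nitrocefin (800 uM stock) to start; A480 q20 s × 4 min; Activity was normalised to no-enzyme and no-compound control wells.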
Sm TGR block = qHTS Assay for the Inhibitors of Schistosoma Mansoni Peroxiredoxins. purified TGR, DTNB reduction, TNB absorbance 405 nm. AID 485364, 2010. actives 3% (n = 360,000). Schistosoma mansoni thioredoxin glutathione reductase (TGR), Q962Y6. Potency, µM (top dose mostly 114 µM), inactives show at the top dose activity change, negative = inhibition, actives largely listed as inhibitors; further: nearly all actives have a fitted effect of over 60% in size
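First, TGR (20 nM dispensed) and NADPH were mixed with compound. Second, a 15 min room-temperature incubation followed. Third, further NADPH and then DTNB were added to start the reaction. Finally, TNB absorbance was monitored kinetically.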
RE007 growth inh = qHTS Assay for Inhibitors of the HIV-1 protein Vpr | Potency, µM (titrated, usually from 92.2 µM), for inactives: at the highest dose activity change, negative = less growth, most hits filed as inhibitors | actives 0.21% (n = 360,000) | S. pombe RE007 Vpr strain, BacTiter-Glo ATP luminescence, 24 h | AID 651644, 2012; active means well fitted falling curve with a large enough effect; inconclusive means small, poorly fitted or top-dose-only effect; inactive means no such curve, though single readings can be large or run the other way; further: nearly all actives have a fitted effect of over 50% in size
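Fission yeast strain RE007, carrying one chromosomally integrated HIV-1 vpr copy, was seeded at OD 0.01 in PMG+AL medium with 23 nL pinned compound. After 24 h at 30 °C and 99% humidity, viability was read by BacTiter-Glo luminescence.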
AmpC no deterg = qHTS Inhibitors of AmpC Beta-Lactamase (assay without detergent); P00811; AmpC nitrocefin hydrolysis, absorbance 480 nm, 0.0001% Triton; Potency, µM (highest dose often 57.1 µM), for inactives: at the highest dose activity change, negative = inhibition, usual class: inhibitors; actives 0.52% (n = 330,000);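 further: plate controls were no compound for no effect and no enzyme for full effect; nearly all actives have a fitted effect of over 20% in size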
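AmpC (5.3 nM in the dispensed reagent) in 20 mM phosphate pH 7.0 with 0.01% (detergent screen) or 0.0001% Triton X-100 was preincubated with compounds for 15 min at room temperature. Nitrocefin was then added from an 800 uM solution, and hydrolysis was followed at 480 nm.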
Giardia FBPA inh = qHTS Assay for Inhibitors of Fructose-1,6-bisphosphate Aldolase from Giardia Lamblia; Potency, µM (top dose mostly 59.6 µM), inactives show at the top dose activity, negative = inhibition, usual class: inhibitors; actives 0.71% (n = 290,000); purified Giardia FBPA; A8B2U2; AID 2451, 2010; further: nearly all actives have a fitted effect of over 55% in size
Target sequence (A8B2U2 whole entry, looked up): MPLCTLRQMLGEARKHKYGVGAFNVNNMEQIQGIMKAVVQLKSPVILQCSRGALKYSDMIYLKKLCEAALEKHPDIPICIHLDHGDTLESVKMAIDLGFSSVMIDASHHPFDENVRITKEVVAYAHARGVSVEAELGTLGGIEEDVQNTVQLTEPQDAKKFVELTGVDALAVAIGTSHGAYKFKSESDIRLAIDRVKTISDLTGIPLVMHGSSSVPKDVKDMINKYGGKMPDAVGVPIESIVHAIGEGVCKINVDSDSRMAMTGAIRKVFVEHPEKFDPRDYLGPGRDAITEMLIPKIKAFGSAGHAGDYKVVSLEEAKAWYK
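40 nM FBPA preincubated 10 min at RT with compound (up to 57.5 uM final), then substrate plus GAPDH/TPI/NAD/arsenate coupling and diaphorase/resazurin added. Fluorescence read after 20 min at RT, 525/598 nm.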
* hit, by the source's call; ? = inconclusive; / = no result shown; ! = a repeat was not active; [ ] = dose if it differs, or a comment. Rows were chosen to be rich in hits. Some 3.4% of all compounds tested hit in one or more screens of this group. Unless noted, the call rests on the fitted dose curve; in most records, active means well fitted curve in the direction sought with a large enough effect; inconclusive means small, poorly fitted or top-dose-only effect, or another doubt; inactive means no such curve, though single readings can be large; an effect the other way counts as inactive or inconclusive. Unless noted, on the % scale 0 is the no-effect control and ±100 the full control effect; potency means the concentration at half of the fitted maximal effect.

SMILES	AmpC inh detg	Sm TGR block	RE007 growth inh	AmpC no deterg	Giardia FBPA inh
CC(=O)Oc1ccc(C2=NN(c3ccccc3)C(c3ccccc3)C2)cc1 (stereo not given)	0.1%	9.3%	-0.7%	-21.2%	1.2%
COc1ccccc1-n1c(-c2ccc(F)cc2)coc1=O	2.3%	1.3%	-3.4%	-10.4%	2.6%
Oc1ccc(/C=N/Nc2nc(-c3ccc(Cl)cc3)cc(C(F)(F)F)n2)cc1	-9.0%	2.6%	4.1%	15.8µM*	-4.4%
COCCn1c(=NC(=O)CCS(=O)(=O)c2ccccc2)sc2cc(C)ccc21	-8.1%	35.5µM*	-4.8%	-14.0%	/
COc1ccc(-c2ccc(SCC(=O)NCc3ccco3)nn2)cc1	-7.7%	-20.7%	-5.3%	0.1%	-3.5%
COc1ccc(NC(=O)c2cc(-c3ccccc3)on2)cc1	?	-34.6%	0.6%	-19.7%	2.7%
O=C(NC(N1CCCC1)C(Cl)(Cl)Cl)c1ccccc1 (stereo not given)	-6.7%	3.55µM*	-4.0%	-20.4%	/
O=C(/C=C/c1ccc(-c2ccccc2[N+](=O)[O-])o1)c1ccco1	1.4%	35.5µM*	-16.3%	-45.8%	?
CCOc1ccc(OCC)c(NC(=O)Nc2ccc3c(c2)N(C)C(=O)CS3)c1	?	7.3%	-0.1%	1.12µM*	-9.1%
Nc1ccc(C(=O)Oc2ccc([N+](=O)[O-])cc2)cc1	-2.9%	0.4%	/	-19.3%	5.9%
COC(=O)C(C)N(C#N)c1nc(C)cc(C)n1 (stereo not given)	?	9.6%	1.4%	-3.5%	1.4%
COc1ccc(N2CCN(C(=O)c3noc4c3CCCCC4)CC2)cc1	-4.2%	-2.8%	/	/	/
CCOc1ccc(CCNC(=O)CS(=O)Cc2nc(-c3ccc(C)cc3)oc2C)cc1 (stereo not given)	-4.4%	22.4µM*	-10.7%	128.9%	/
CCCCOc1cccc(C2C(C(=O)c3ccc(C)o3)=C(O)C(=O)N2Cc2ccco2)c1 (stereo not given)	?	?	/	-38.0%	/
O=C(CN1C(=O)CCSc2ccccc21)N1CCC2(CC1)OCCO2	3.2%	-5.1%	20.1%	0.282µM*	-1.7%
Cc1nc(SCC(=O)NCc2ccco2)nc(C)c1C	3.8%	22.4µM*	30.8%	-9.5%	-6.0%
COc1ccc(OC)c(S(=O)(=O)N2CCN(c3ccccc3)CC2)c1	?	-4.1%	6.3%	-8.5%	8.7%
CCOc1ccccc1C(=O)Nc1ccc(NC(=O)c2ccccc2)cc1	3.8%	-1.3%	-4.3%	-20.8%	-12.4%
CCOc1ccc(C(c2c(O)cc(C)n(Cc3ccco3)c2=O)N2CCN(c3ccccc3)CC2)cc1 (stereo not given)	-1.7%	3.55µM*	/	/	/
COC(=O)c1nc(-c2ccc3c(n2)C(=O)C(N)=C(OC)C3=O)c(N)c(-c2ccc(OC)c(OC)c2O)c1C	2.9%	1.2%	7.4%	-11.4%	9.98µM*
O=C(C(Cc1ccccc1)n1cccc1)N1CCc2ccccc21 (stereo not given)	?	35.5µM*	-10.2%	-18.4%	-0.8%
NC(Cc1cc(O)c(O)cc1O)C(=O)O (stereo not given)	50.1µM*	15.8µM*	/	7.08µM*	-13.4%
CC1OC23CCCCC2C(C#N)(C(=N)O3)C1(C#N)C#N (stereo not given)	?	?	11.6%	-12.1%	0.4%
CCOC(=O)c1ccc(-c2c(-c3ccccc3OC)sc3cc4c(cc23)OCO4)cc1F	2.2%	-16.0%	3.5%	-40.8%	/
COCCn1c(SCC(=O)N2CCCc3ccccc32)nnc1-c1ccoc1C	?	39.8µM*	-5.5%	-0.6%	0.2%
SMILES	AmpC inh detg	Sm TGR block	RE007 growth inh	AmpC no deterg	Giardia FBPA inh
COc1ccc(/C=C\c2onc(C)c2S(=O)(=O)N2CCC(C(=O)Nc3cccc(OC)c3)CC2)cc1	4.0%	-8.0%	/	/	/
Cc1cc(O)c(C(c2cccc(F)c2)N2CCC(C)CC2)c(=O)n1Cc1ccco1 (stereo not given)	-0.7%	25.1µM*	/	/	/
O=C(N/N=C/c1c(O)n(Cc2ccc(F)cc2)c(=O)[nH]c1=O)c1ccccc1O	-2.1%	35.5µM*	-23.4%	-38.8%	?
CN(CC(=O)Nc1ccc(Cl)c(C(F)(F)F)c1)C(=O)c1cn2ccccc2n1	-5.9%	0.6%	29.5%	35.5µM*	/
COC(=O)C1CC2=C(CCCC2=O)NC1=O (stereo not given)	/	/	10.8%	/	/
COc1cc(NC(=O)Cn2ccn(-c3cc(C)cc(C)c3)c(=O)c2=O)cc(OC)c1	17.0%	-5.4%	/	/	/
COc1ccccc1CN(CC(=O)NCc1ccco1)C(=O)CNS(=O)(=O)c1ccccc1	5.4%	50.1µM*	15.8%	-12.7%	1.2%
CCCc1cc(C(=O)Nc2cccc(Cl)c2C)no1	?	1.4%	-2.6%	-20.3%	10.0%
COc1ccc(Cn2c(O)c(/C=N/NC(=O)c3ccccc3O)c(=O)[nH]c2=O)cc1	-6.4%	?	-7.6%	-53.3%	?
Cc1ccc2oc(C(=O)N(C)Cc3ccc(C)o3)c(C)c2c1	-8.5%	2.24µM*	?	19.1%	-15.7%
COc1cc(NC(=O)CCn2cnc3ccccc3c2=O)cc(OC)c1	2.2%	-8.7%	/	/	/
Cc1[nH]c2ccccc2c1CCC(N)=O	-16.6%	-4.4%	-0.9%	-14.5%	-2.4%
COc1ccc(N2Cc3ccc(C(=O)N/N=C\c4ccc(O)cc4O)cc3C2)cc1	-2.4%	28.2µM*	/	-46.9%	13.0%
COc1ccccc1N1C(=O)NC(=O)/C(=C\c2cnn(-c3ccccc3)c2)C1=O	-13.3%	4.6%	10.7%	-31.7%	-5.2%
Cc1ccc(CNC(=O)Cn2c(=O)n(-c3ccccc3)c(=O)c3c2c2cc(C)ccc2n3C)cc1	19.0%	-3.6%	/	/	/
Cc1ccc(C)n1-c1ccc(C(=O)Nc2ccccc2)cc1	-4.5%	25.1µM*	3.7%	-38.3%	-3.6%
COCCn1c(C)cc(O)c(C(c2ccc(Cl)cc2)N2CCCCC2)c1=O (stereo not given)	2.8%	10µM*	/	/	/
Cc1ccc(/C=N/NC(=O)c2cccc(S(=O)(=O)Nc3ccccc3Cl)c2)s1	-14.7%	1.9%	4.9%	-24.4%	?
C#CCOc1c(Br)cc(C2C(C(=O)OC)=C(C)NC3=C2C(=O)c2ccccc23)cc1OCC (stereo not given)	-0.6%	28.2µM*	/	/	/

Screening results (PubChem)
